Bioassay records deposited in PubChem BioAssay by several laboratories.
A1 inh = inhibitors of the anti-apoptotic protein A1, read as caspase activation; MEF A1-2A-BIM cells, Caspase-Glo 3/7 luminescence, 3 h; percent of clofoctol response, vehicle zero; caspase activation, % (concentration not given with the values); 0.066% of 330,000 active;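 active means over half of replicate activation scores above 10%, or exactly half above 10 with the replicate mean above 10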
MIN6 prolif = induces beta-cell replication in MIN6 cells; MIN6 cells proliferation, ATPlite luminescence, 48 h; cells starved in 0.2% serum; 100% = growth in 10% serum; proliferation, % at 10 µM; 0.29% of 330,000 active; AID 2380;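 active means compounds whose signal lies at least 3.5 SD above the mean of all wells on their plate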;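 further: 0% = DMSO-treated cells in low-serum medium and 100% = 10% serum control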
A3G deaminase = blocks human APOBEC3G single-stranded DNA deamination; Q9HC16; recombinant A3G, ssDNA deamination FAM/TAMRA fluorescence; inhibition, % at 20 µM; 0.28% of 330,000 active; AID 493012;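 active means inhibition of at least 40% at 20 µM, with no more than 30% in the related APOBEC3A deaminase screen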;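 further: plate controls were DMSO wells with A3G for no effect and wells lacking A3G enzyme for full effect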
APOBEC3A inh = blocks human APOBEC3A ssDNA deamination. P31941. recombinant A3A, FAM/TAMRA ssDNA deamination fluorescence. inhibition, % at 20 µM. 0.41% of 330,000 active. AID 493011;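 active means at least 40% inhibition at 20 µM here, with at most 30% in a related deaminase screen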;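 further: plate controls were A3A with DMSO for no effect and wells lacking A3A enzyme for full effect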
Target sequence (P31941 whole entry, looked up): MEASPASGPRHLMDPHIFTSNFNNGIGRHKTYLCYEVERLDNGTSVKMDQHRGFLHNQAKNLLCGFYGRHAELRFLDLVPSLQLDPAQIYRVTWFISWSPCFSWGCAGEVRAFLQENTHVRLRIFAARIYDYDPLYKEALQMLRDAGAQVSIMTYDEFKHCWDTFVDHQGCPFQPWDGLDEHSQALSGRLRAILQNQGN
APOBEC3G confirm = confirmation of human APOBEC3G DNA deaminase inhibitors; recombinant A3G ssDNA deaminase, UDG/FAM-TAMRA fluorescence; shares compounds with A3G deaminase; inhibition, % at 20 µM; 72% of 890 active;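 active means inhibition reaching a set limit in any replicate at 20 µM, the limit being 80% of the first screen's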
UDG A3G counter = E. coli UDG inhibition in APOBEC3G counter-screen. UDG counterscreen, FAM/TAMRA oligo fluorescence. AID 504715. inhibition, % at 20 µM. 710 tested, under 10 active. shares compounds with A3G deaminase;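 active means compounds giving 40% or more inhibition at 20 µM in any one of the three replicates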;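 further: plate controls were DMSO wells with UDG and oligo for no effect and DMSO wells lacking both for full effect; inhibitors lower the FAM signal released by uracil excision and alkaline cleavage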
Target sequence (P12295 whole entry, looked up): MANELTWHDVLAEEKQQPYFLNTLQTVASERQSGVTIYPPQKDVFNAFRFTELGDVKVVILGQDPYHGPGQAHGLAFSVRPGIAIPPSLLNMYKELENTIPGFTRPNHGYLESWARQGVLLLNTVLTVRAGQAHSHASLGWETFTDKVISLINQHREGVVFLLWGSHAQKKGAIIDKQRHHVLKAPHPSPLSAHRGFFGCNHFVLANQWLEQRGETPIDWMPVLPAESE
* hit, by the source's call; ? = inconclusive; . = no result shown. Sampled rows, rich in hits. Any-hit rate of the full collection: about 1.1%.

SMILES	A1 inh	MIN6 prolif	A3G deaminase	APOBEC3A inh	APOBEC3G confirm	UDG A3G counter
COc1ccc(CN2CCNC(=O)C2CC(=O)N(Cc2nccn2C)C(C)C)c(OC)c1 (stereo not drawn)	1	1	43*	24	16*	-4
CCc1ccc(-n2c(C)n[nH]c2=S)cc1	0	1	56*	-6	61*	2
Cc1cc(O)c(/C=N/Nc2ccccc2Cl)c(=O)o1	-5	2	47*	-2	3	-2
COC(=O)CCCC(=O)N1CCCC(N(C)CCc2ccccc2)C1 (stereo not drawn)	0	2	-3	0	.	.
O=[N+]([O-])c1cccc(/C=N/n2c(COc3ccccc3)n[nH]c2=S)c1	0	-2	59*	0	73*	-3
CCCCn1c(N)c(N(CCOC)C(=O)c2cnccn2)c(=O)[nH]c1=O	-1	-1	-6	11	.	.
O=S(=O)(Nc1ccc(Cl)cc1)c1ccc(N2CCOCC2)c(NC(=S)NC2CC2)c1	-1	-2	46*	1	32*	2
CCCCNC(=O)C1Cc2cc(S(=O)(=O)N3CCCC3)ccc2N1C(C)=O (stereo not drawn)	0	-1	-2	-1	.	.
CCOC(=O)C1CCCN(C(=O)c2cc3ccc(OC)cc3[nH]2)C1 (stereo not drawn)	1	4	-5	-1	.	.
O=C(NCc1cnn(-c2ccc(F)cc2)c1)C1CCC(=O)N(C2CC2)C1 (stereo not drawn)	-1	-3	-5	-5	.	.
O=C(Nc1ccccc1Cl)c1ccc2ccccc2c1	0	0	-3	-5	.	.
Cc1ccc(C(=O)c2c(NC(=O)CSc3nnc(N)s3)sc3c2CCCC3)cc1	0	0	45*	0	-3	.
CCOc1ccc(Nc2nc3cc(S(=O)(=O)N(CC)CC)ccc3o2)cc1	0	-5	50*	2	62*	-1
S=c1[nH]nc(-c2ccccc2)n1/N=C/c1ccc(Cl)cc1	1	.	.	.	.	.
CCN1CCN(c2ccc(S(=O)(=O)N3CCCCC3)cc2NC(=O)COc2ccc(Cl)cc2)CC1	0	-5	4	37	.	.
Cc1ccc(S(=O)(=O)N(C)c2ccc(C(=O)N(CC(C)C)C3CCS(=O)(=O)C3)cc2)cc1 (stereo not drawn)	0	4	-11	1	.	.
COc1ccc2nc(NC(=S)N(C)C)sc2c1	1	-5	61*	2	69*	-5
O=C(Cc1ccccc1)NCc1ccc2c(c1)OCO2	0	4	4	2	.	.
CCOC(=O)/C(=N\O)C1=NC(C)(C)Cc2ccccc21	2	1	-7	-5	.	.
CCCCCCn1c(SCC(=O)OC)nc2c1c(=O)[nH]c(=O)n2C	0	7	45*	0	68*	-4
Cc1nc2scc(-c3ccccc3)c2c(=O)n1N=C1C=CC(=O)C=C1	.	-5	65*	-1	93*	2
O=c1c2cccc(Cl)c2nc2n1Cc1ccccc1-2	-5	-4	59*	3	55*	-1
COc1ccc(CNC(=O)c2cc3ccccc3o2)cc1OC	1	-4	71*	-3	-3	1
Cc1cc(C(=O)CSc2nnc(-c3ccncc3)n2-c2ccccc2)c(C)n1C	0	-1	-7	-2	.	.
CCN(CC)c1ccc(NC(=O)c2ccc(=O)[nH]c2)cc1S(=O)(=O)Nc1ccccc1OC	0	-1	56*	-1	38*	-3
SMILES	A1 inh	MIN6 prolif	A3G deaminase	APOBEC3A inh	APOBEC3G confirm	UDG A3G counter
COc1ccc2oc(C(=O)Nc3cccc(S(=O)(=O)N4CCOCC4)c3)c(C)c2c1	.	-2	-11	-6	.	.
Cc1ccc(S(=O)(=O)N2CCCCC2C(=O)NCc2ccco2)cc1 (stereo not drawn)	1	-2	-4	-2	.	.
O=C(CCn1nc(-c2ccc(Cl)cc2)ccc1=O)N1CCN(c2ccccc2)CC1	0	-5	0	0	.	.
CCOC(=O)C1CCN(S(=O)(=O)c2cc(C(=O)OC)n(C)c2)CC1	0	-1	-10	-2	.	.
Clc1ccccc1-c1nnc2sc(CCc3ccccc3)nn12	?	-2	63*	2	51*	-2
Cc1cc(F)ccc1NS(=O)(=O)c1c(C(=O)N2CCOCC2)c(C)n(C)c1C	-1	0	4	2	.	.
CCc1noc(C)c1C(=O)NNC(=O)c1cc(OC)cc(OC)c1	-1	3	0	3	.	.
S=c1nc(C2CCCCC2)[nH][nH]1	0	-2	43*	1	87*	-5
CC1CC(C)CN(C(=O)C2CCC(CNS(=O)(=O)c3ccccc3)CC2)C1 (stereo not drawn)	0	-5	-5	-3	.	.
O=C(CN(CC(=O)N1CCOCC1)S(=O)(=O)c1ccc(Br)s1)N1CCOCC1	0	-2	46*	-1	58*	-2
Cc1cc(-c2n[nH]c(=S)n2-c2ccc(F)cc2)nn1C	-1	-1	63*	3	60*	-4
FC(F)Oc1ccc(/C=N/n2c(Cc3ccc(Br)cc3)n[nH]c2=S)cc1	1	-2	48*	4	42*	-2
CCOCC(=O)Nc1nnc(COc2ccc(Cl)cc2)s1	0	2	41*	2	20*	-3
CN(C)c1ccc(/C=N/n2c(-c3cccnc3)n[nH]c2=S)cc1	-1	-1	45*	-3	83*	-2
Cc1cccc2cc(COC(=O)c3ccccn3)c(=O)[nH]c12	1	0	40*	-15	-1	-3
Cc1nnc(NC(=O)CSc2nnc(-c3ccco3)n2C(C)C)s1	0	0	-13	-3	.	.
CCOC(=O)c1c(NC(C)=O)sc2c1CCN(Cc1ccccc1)C2	1	-4	-13	-7	.	.
O=C(c1ccc(F)cc1)N1CCOCC1	1	1	-9	-3	.	.
O=C(Cc1ccc(Br)cc1)N1CCOCC1	1	-2	-5	2	.	.
COc1cc(N=c2ssnc2Cl)cc(OC)c1	0	-3	65*	0	65*	.
CN(C)S(=O)(=O)c1ccc(C(=O)Nc2cc3c(cc2C(=O)O)OCCCO3)cc1	0	4	-13	-4	.	.
Cc1nc2[nH]c(=S)[nH]c2cc1Br	0	0	47*	-2	82*	2
COC(=O)c1cc(=O)nc2sc(-c3ccc(F)cc3)nn12	0	-2	42*	6	34*	-3
CNC(=S)NNC(=O)c1cccn(Cc2cccc(C(F)(F)F)c2)c1=O	0	-3	-8	-5	.	.
S=c1[nH]nc(-c2ccccn2)n1/N=C/c1cccc2ccccc12	-1	1	66*	-3	70*	-3
